Source: paper PMC4336329 (PLoS ONE, 2015)
The campaign covered roughly 310,000 compounds. About 14,000 (4.5%) showed an effect of 50% or more. The effect is printed as a negative number. This excerpt belongs to a sample that is enriched for strong results.

Biological target: human ether-à-go-go-related gene (hERG) potassium channel (human, UniProt Q12809)
Assay: primary screen, population patch clamp on CHO cells stably expressing hERG; higher = less effect of the substance
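Further: peak tail current of the secondary pulse compared with the same well before compound.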

Chain of human ether-à-go-go-related gene (hERG) potassium channel (Q12809 whole entry, looked up): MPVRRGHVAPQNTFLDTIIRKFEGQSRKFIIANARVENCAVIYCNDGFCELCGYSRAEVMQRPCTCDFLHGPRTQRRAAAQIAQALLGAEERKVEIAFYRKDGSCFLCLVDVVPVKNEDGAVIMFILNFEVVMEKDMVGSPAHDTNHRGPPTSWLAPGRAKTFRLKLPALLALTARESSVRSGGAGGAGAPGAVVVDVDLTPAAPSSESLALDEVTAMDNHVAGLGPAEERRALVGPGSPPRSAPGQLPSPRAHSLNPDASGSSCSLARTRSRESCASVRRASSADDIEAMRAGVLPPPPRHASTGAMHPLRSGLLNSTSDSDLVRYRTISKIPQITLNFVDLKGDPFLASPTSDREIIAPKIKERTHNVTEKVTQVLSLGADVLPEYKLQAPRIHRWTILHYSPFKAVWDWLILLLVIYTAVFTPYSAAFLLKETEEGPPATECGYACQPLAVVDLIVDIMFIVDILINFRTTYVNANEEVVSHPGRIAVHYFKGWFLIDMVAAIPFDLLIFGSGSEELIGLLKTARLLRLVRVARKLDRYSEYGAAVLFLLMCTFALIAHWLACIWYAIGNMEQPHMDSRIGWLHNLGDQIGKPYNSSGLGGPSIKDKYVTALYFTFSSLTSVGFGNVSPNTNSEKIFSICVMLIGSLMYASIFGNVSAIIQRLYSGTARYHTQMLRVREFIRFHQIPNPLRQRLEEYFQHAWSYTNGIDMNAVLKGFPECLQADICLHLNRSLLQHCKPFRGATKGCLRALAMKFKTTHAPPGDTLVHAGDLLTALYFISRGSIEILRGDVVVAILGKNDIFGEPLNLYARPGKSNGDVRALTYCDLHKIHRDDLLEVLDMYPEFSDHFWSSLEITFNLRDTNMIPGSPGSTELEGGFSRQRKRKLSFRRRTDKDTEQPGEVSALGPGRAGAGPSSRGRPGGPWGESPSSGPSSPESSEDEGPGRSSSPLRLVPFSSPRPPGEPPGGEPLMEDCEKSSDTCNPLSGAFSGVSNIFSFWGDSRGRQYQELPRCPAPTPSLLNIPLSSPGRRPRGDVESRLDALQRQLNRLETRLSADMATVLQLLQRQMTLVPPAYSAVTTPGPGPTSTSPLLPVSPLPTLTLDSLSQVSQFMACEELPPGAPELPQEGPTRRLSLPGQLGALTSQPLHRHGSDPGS

Row | Structure (SMILES) | hERG current change (%, negative = inhibition) at 10uM [%]
1 | O=C(CN1CCN(c2ccccc2)CC1)c1ccc2cc[nH]c2c1 | 11.4
2 | CC(NC(=O)c1ccccc1)c1nnc(SCc2nc3ccccc3c(=O)[nH]2)n1C (centres unmarked) | 14
3 | Cc1ccc2nc(SCC(=O)NCc3ccco3)[nH]c2c1 | -0.695
4 | O=C(NCc1cccnc1)c1cccs1 | 11.7
5 | CC(=O)c1cc(CN2CCC(N3CCC(C(=O)N4CCCC4)CC3)CC2)cs1 | -2.23
6 | Cc1noc(C)c1C(=O)Nc1nc2ccc(S(C)(=O)=O)cc2s1 | 2.86
7 | OC(CNC1Cc2ccccc2C1)COc1ccc(F)cc1 (centres unmarked) | -49.1
8 | CN(CC(=O)NCCCN1CCOCC1)S(=O)(=O)c1ccc(F)cc1 | 15.4
9 | COc1nccnc1NS(=O)(=O)c1ccc(NCc2ccccc2O)cc1 | 7.4
10 | Cc1cc(C(=O)COC(=O)c2ccc([N+](=O)[O-])o2)c(C)n1CC1CCCO1 (centres unmarked) | -42.5
11 | COC(=O)C1=C(c2ccc(F)cc2OCc2ccccc2)C[C@@H]2CC[C@H]1N2C(=O)N1CCCCC1 | -9.9
12 | CN1CCN(C(c2cccnc2)c2ccc3cccnc3c2O)CC1 (centres unmarked) | -4.29
13 | Cc1ccccc1NC(=O)CSc1nnc(-c2ccoc2C)n1CCc1ccccc1 | -59.6
14 | O=C1c2oc3ccccc3c(=O)c2C(c2cccc(Br)c2)N1Cc1ccco1 (centres unmarked) | -8.64
15 | O=C(Cc1ccccc1)Nc1cccc(-c2nc3ncccc3o2)c1 | 13.6
16 | CCCCn1c(N)c(N(CCOC)C(=O)CSCC(=O)Nc2cccc(C)c2)c(=O)[nH]c1=O | 11.5
17 | Cc1ccc(CN2C3=NCCCN3c3ccccc32)cc1.Cl | -61.2
18 | O=C(NCc1ccccn1)Nc1cccc([N+](=O)[O-])c1 | 11.6
19 | CC(C)CN1CCN(Cc2nc(C(C)C)cs2)CC1CCO (centres unmarked) | 1.27
20 | C[C@]12CC[C@@H](O)C[C@@H]1CC[C@@H]1[C@@H]2CC[C@]2(C)[C@@H](O)CC[C@@H]12 | 19.8
21 | CCN(CC)CCn1c2c(c(SCC(=O)Nc3nc4ccccc4s3)nc1=O)CCC2 | -58.3
22 | COc1ccc(N2CCN(C(=O)C(OC(C)=O)c3ccccc3)CC2)cc1 (centres unmarked) | -0.89
23 | Cc1cc(NCc2ccccn2)ccc1Br | -16.5
24 | COc1ccc(NC(=O)CN(C)C(=O)C(C)Sc2ccccc2)cc1 (centres unmarked) | 5.43
25 | O=C(NCc1ccco1)/C(=C\C=C\c1ccccc1)NC(=O)c1ccco1 | -38.3
26 | CC(=O)c1ccc(N2CCN(CC(=O)N(CC(C)C)c3c(N)n(CC(C)C)c(=O)[nH]c3=O)CC2)cc1 | 10.7

Row | Structure (SMILES) | hERG current change (%, negative = inhibition) at 10uM [%]
27 | CC(=O)Nc1cccc(C(=O)OCCCOc2ccc(F)cc2)c1 | 18.8
28 | Cc1nnc2ccc(-c3cccc(NS(=O)(=O)c4cc(F)ccc4F)c3)nn12 | -0.0273
29 | N#Cc1sc(C(N)=O)c(-c2ccccc2)c1-c1ccccc1 | 9.86
30 | CCCCN(CC)Cc1ccc(CNC(=S)Nc2ccc(C)cc2Cl)o1 | -32.1
31 | Cc1cc(NC(=O)CSCC(=O)Nc2ccccc2Oc2ccccc2)no1 | -8.79
32 | CCCCc1ccc(-n2c(Cc3cccs3)n[nH]c2=S)cc1 | -56.3
33 | COc1ccccc1NC(=O)C(C)OC(=O)c1cccc(-n2cnnn2)c1 (centres unmarked) | -35.2
34 | CC(CCN1CCOCC1)c1ccccc1 (centres unmarked) | 21.9
35 | O=C(CCN1C(=O)S/C(=C\c2cccs2)C1=O)Nc1nccs1 | 9.41
36 | COc1ccc(C(=O)Nn2c(SCC(=O)NCC3CCCO3)nc3ccccc3c2=O)cc1 (centres unmarked) | 2.75
37 | CC1(C)Cc2c(cnn2-c2ccccc2)C(NC(=O)CCc2ccncc2)C1 (centres unmarked) | -68.8
38 | Clc1cccc(OCCCCN2CCCCC2)c1 | -36.6
39 | O=C(Nc1ccccc1N1CCCC1)c1cc(S(=O)(=O)N2CCOCC2)ccc1Cl | -34.5
40 | COc1ccc(C(=O)c2coc3ccc(O)c(CN4CCCC4)c23)cc1 | -73.4
41 | Cc1ccc(C(=O)NCc2ccccc2F)cc1S(=O)(=O)N1CCCC1 | 4.12
42 | Cc1ccc(C(=O)O/N=C/c2c(Cl)n(C)c3ccccc23)cc1 | 16.2
43 | Cc1ccc2c(c1)c1c3n2CCN=C3CCC1.Cl | -76.3
44 | CC(=O)c1ccc2c(c1)OCCOCCOCCOCCO2 | -49.3
45 | COc1ccc2c(c1OC)C(C1c3c(cc4c(c3OC)OCO4)CCN1C)OC2=O (centres unmarked) | -7.14
46 | COCC(C)NC(=O)c1ccc2c(c1)S(=O)(=O)c1ccccc1C2=O (centres unmarked) | 3.96
47 | CCCCN(CC)CCCNC(=S)Nc1ccc2nc(N3CCN(C)CC3)cc(C)c2c1 | 5.19
48 | O=C(CSc1nnc(-c2ccco2)n1Cc1ccco1)Nc1ccccc1 | -70.7
49 | CC1(C)CC(=O)N(CC(=O)NC2CCCC2)c2ccccc2S1(=O)=O | 11.7
50 | Cc1ccc(C)c(N2CCN(CCCNC(=O)Cn3cc4c(n3)CCCCC4)CC2)c1 | -69.3
51 | O=C(NC1CCCCC1)N1CCSC1=Nc1ccccc1 | -5.04
52 | Cc1ccc(CN(Cc2cc3cc(C)ccc3[nH]c2=O)C(=O)N2CCOCC2)cc1 | -13.2

Row | Structure (SMILES) | hERG current change (%, negative = inhibition) at 10uM [%]
53 | O=C(NN=C1CCN(Cc2ccccc2)CC1)c1ccccc1 | 7.78
54 | Cn1cc([N+](=O)[O-])c(C(=O)Nc2ccc3c(c2)OCCO3)n1 | 5.3
55 | COc1ccc(CN(C)CC(O)COC(c2ccccc2)c2ccccc2)c(OC)c1OC (centres unmarked) | -76.7
56 | CCOC(=O)N1CCC(N2Cc3cccc(C(=O)N4CC(C)CC(C)C4)c3C2=O)CC1 (centres unmarked) | 6.31
57 | CS(=O)(=O)O.c1ccc(-c2ccc3c(c2)c2c4n3CCN=C4CCC2)cc1 | -61.5
58 | CCOCCCNC(C(=O)Nc1ccc(OC)c(Cl)c1)c1ccccc1 (centres unmarked) | -35.1
59 | CCOC(=O)N1CCN(C(=O)COc2cccc3c2CCN(Cc2ccc(F)cc2)C3=O)CC1 | -61
60 | COCCn1c(C)cc(C(=O)COC(=O)c2cncc(Br)c2)c1C | -31.3
61 | COc1ccc(OC)c(CN2CCN(C(=O)CCNC(=O)c3ccc(Br)cc3)CC2)c1 | -45.7
62 | COc1ccc(C)cc1NC(=O)COCC(=O)O | -8.48
63 | COC(=O)CSc1ncnc2c1sc1nc3c(cc12)COC(C)(C)C3 | 23.5
64 | O=C1C2C3C=CC(C3)C2C(=O)N1c1cccc2ccccc12 (centres unmarked) | 18.7
65 | COc1ccccc1NC(=O)CN1C(=O)NC(CC(C)C)C1=O (centres unmarked) | 4.37
66 | O=C(NC1CCN(Cc2ccccc2)C1)c1cc(COc2ccc(F)cc2F)on1 (centres unmarked) | -64.2
67 | Cc1nc2ccccn2c(=O)c1CCN1CCC(C(=O)c2ccc(F)cc2)CC1 | -73.3
68 | O=c1[nH]c(N2CCN(Cc3ccccc3)CC2)nc2c1CCC2 | 18.9
69 | Cc1ccccc1CN1CCC(n2nccc2NC(=O)c2ccc3c(c2)OCO3)CC1 | -9.06
70 | CCn1c(COc2ccc(Cl)cc2)nnc1SCc1ccc(C#N)cc1 | -70.5
71 | CCOC(=O)NC(C(Cl)(Cl)Cl)S(=O)(=O)c1ccccc1 (centres unmarked) | -6.98
72 | Cc1cccc(N(CC(=O)N/N=C/c2ccc(OCC(=O)NCc3ccco3)cc2)S(C)(=O)=O)c1C | 4.14
73 | Cc1ccc(N(CC(O)Cn2c3ccccc3c3ccccc32)S(C)(=O)=O)cc1 (centres unmarked) | 9.82
74 | CCC1(CCCC(=O)c2ccc(F)cc2)C(=O)NC(=S)NC1=O | -3.66
75 | CCOC(=O)c1cc(-c2ccncc2)nc2c1c(C)nn2-c1ccccn1 | -63.3
76 | C=CCNc1nnc(Cc2ccc(C(C)C)cc2)c(=O)[nH]1 | -0.924
77 | COc1ccc(CN(C)C(=S)Nc2ccc(Cl)cc2)cc1 | -20.7
78 | CN(C)c1nc2ccccc2c(N)c1-c1ccccc1.O=C(O)C(=O)O | -65.9

Row | Structure (SMILES) | hERG current change (%, negative = inhibition) at 10uM [%]
79 | O=C1CC2CS(=O)(=O)CC2N1c1ccc(Cl)cc1Cl (centres unmarked) | 5.75
80 | O=C(CCC1CCCC1)N1CCC(N2CCN(c3ccccc3)CC2)CC1 | -66.6
81 | COC(=O)c1cccc(CSc2nnc(-c3ccco3)n2-c2ccccc2)c1 | -33.9
82 | CC(=O)c1ccc(NC(=O)CSc2nc(=O)n(CCN3CCOCC3)c3c2CCC3)cc1 | -7.74
83 | O=C(COC(=O)c1ccc(S(=O)(=O)N2CCOCC2)cc1)NC1CCCCCCC1 | 12.2
84 | COc1ccccc1NC(=O)Cn1cncc1-c1ccc([N+](=O)[O-])cc1 | 2.57
85 | COc1ccccc1-c1c(C)nn2c(N3CCOCC3)cc(C)nc12 | 2.71
86 | Nc1nc(CN2CCN(c3ccccc3)CC2)nc(N2CCCc3ccccc32)n1 | -39.6
87 | Cc1csc(NC(=O)C2CCN(S(=O)(=O)c3ccc4c(c3)oc(=O)n4C)CC2)n1 | -11.5
88 | O=C(O)CCc1nc2cc(Cl)ccc2n(Cc2ccccc2)c1=O | 22.2
89 | O=C(c1ccc(Cl)cc1)N1CCC2(CC1)OCCO2 | 13.2
90 | CSc1n[nH]c(NCc2cccs2)n1 | 8.8
91 | CC(C)N1CCC(N2CCN(Cc3ccc(-c4ccc(Cl)cc4)o3)CC2CCO)CC1 (centres unmarked) | -64.5
92 | CC(OC(=O)C1CCN(S(=O)(=O)c2ccc(Cl)cc2)CC1)C(=O)N1CCc2ccccc21 (centres unmarked) | -16.4
93 | CC1(c2ccc(OC(F)F)cc2)NC(=O)N(CC(=O)Nc2ccc(S(N)(=O)=O)cc2)C1=O (centres unmarked) | 1.64
94 | CCOC(=O)CSc1nnc(-c2cccc(Cl)c2)n1CC | -3.47
95 | COCCn1c(SCC(=O)N2CC(=O)Nc3ccccc32)nc2ccccc21 | -2.29
96 | CCn1c(/C=C/N(C)c2ccccc2)[n+](CC)c2ccc(Cl)cc21.[I-] | -16
97 | Cc1ccc(N(Cc2ccccc2)C(=O)c2ccc(Cl)c(S(=O)(=O)N3CCOCC3)c2)cc1 | -70.3
98 | O=C1NC2(CCc3ccccc3C2)C(=O)N1CCOc1cccc(Cl)c1 (centres unmarked) | -51.1
99 | O=C(Oc1ccc2ccccc2c1)c1cncc(Br)c1 | -11.6
100 | CC1CCN(c2nc(-c3ccncc3)nc3ccccc23)CC1 | -27
101 | COc1ccccc1-n1c(=O)c2c3c(sc2n2c(=S)[nH]nc12)CCC3 | 21.1
102 | O=C(CS(=O)(=O)c1c[nH]c2ccccc12)Nc1ccc(F)cc1 | -21.8
103 | N/C(Cc1ccccc1Sc1ccccc1)=N\O.O=C(O)/C=C\C(=O)O | -22.2
104 | COc1ccc(C(=O)C2CCCN(Cc3cn(C)nc3-c3ccccc3)C2)cc1F (centres unmarked) | -72.4
